Screen size: about 2,300 compounds; about 1,500 (65%) were called active. So high a share suggests a set chosen from earlier hits. This is one part of the list. Results with a measured potency or affinity are listed apart. Values without a mark were called inactive. The rule behind the calls is not given here.
Test: replicating M. tuberculosis growth inhibition, dose response, non-replicating M. tuberculosis project, H37Rv (AID 492952);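 note: Mycobacterium tuberculosis grown in culture; growth inhibition read after a week of incubation; 0% = bacteria alone untreated and 100% = bacteria with high antibiotic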
Conditions: series mostly up to 50 µM; inhibition: at the top concentration

SMILES	inhibition [%]
O=C(O)c1ccccc1C(=O)NNc1ccc(F)cc1	0.91
CCOC(=O)c1ccc(N=C(CC)c2c(O)n(C)c(=O)n(C)c2=O)cc1	4.28
CCOC(=O)c1ccc(NC2OC(=O)c3ccccc32)cc1 (configuration not stated)	6.55
Nc1scc(-c2ccncc2)c1Cl	3.7
CC(C)Oc1ccc(CNC(=O)Oc2ccccc2)cc1	0.25
COc1ccc(C(C)NC(=O)CCc2ccccc2)cc1 (configuration not stated)	0.5
C/C(=N\NC(=O)c1ccccc1O)C1C(=O)c2ccccc2C1=O	-0.04
O=C(O)CCCCCN1C(=O)CSC1=S	24
Cc1cccc(CC(=O)NCC2CCCCC2)c1	-1.82
Clc1ccccc1CSc1nnc([C@@H]2CCCN2)o1	3.84
S=c1[nH]c2ccccc2o1	-5.96
Cc1cc(OCCOCCNCc2ccccc2)ccc1C(C)C	18.1
Cc1ccc(CNCc2cc(Cl)ccc2O)cc1	5.45
COc1ccc(NCC(=O)N2CCCC2)cc1Cl	12.3
CC(=O)c1ccc(NC(=O)CCc2ccc(C)o2)cc1	-4.59
CCc1ccc(NC(=O)CCc2ccc(C)o2)cc1	-10.7
FC(F)(F)c1nc(SCc2ccc(Cl)cc2Cl)n[nH]1	1.2
CCCCOc1ccc(CSCCN)cc1Cl	-9.05
Cc1ccc(OCCCCn2ccnc2)c([N+](=O)[O-])c1	0.31
Clc1ccc(SCCCCn2ccnc2)cc1	9.6
O=C(COc1ccc2ccccc2c1)NNC(=O)c1cccs1	4.45

SMILES	inhibition [%]
CCc1ccc(OCCCC(=O)Nc2nccs2)cc1	3.19
CCCCCCCCCCn1cc(C(C)=O)c(=O)[nH]c1=O	-6.79
CCOC(=O)C1(O)CC(C)=NN1C(=O)c1cccc(Br)c1 (configuration not stated)	2.82
CCOC(=O)Cc1cc(=O)n2[nH]cc(-c3ccc(Cl)cc3)c2n1	16.1
N#Cc1ccc(N=c2ssnc2Cl)cc1	-4.86
CC1(C)C[C@H]2C=C(C=O)[C@]3(C=O)C[C@]3(C)[C@H]2C1	-4.11
CCc1nnc(N/N=C/c2c(F)cccc2Cl)n1N	2.29
CC(C)(C)c1cc(CN2CCC(O)CC2)cc(C(C)(C)C)c1O	2.57
O=C(COc1ccc(Cl)cc1)Nc1ccccc1Cl	-1.26
O=C(COc1ccc(Br)cc1)N/N=C1/SCC(=O)N1Cc1ccccc1	-21
COc1ccc(NC(=O)COc2ccc3c(c2)CCC3)cc1	1.64
O=C(COC(=O)c1cccc([N+](=O)[O-])c1)NCc1cccs1	18
Cc1ccc(OCC(=O)N2CCCc3ccccc32)cc1	-4.58
O=C(COc1ccc(Cl)cc1)OCC(=O)N1CCCc2ccccc21	5.36
Cn1c(SCc2c(F)cccc2Cl)nc2c(c1=O)SCC2	3.61
COc1cccc(/C=N/NC(=O)c2ccoc2C)c1O	20.1
Cc1ccc(C(=O)N/N=C/C=C/c2ccccc2)cc1	19.8
CCc1ccc(N=CC2=C(O)CC(c3ccco3)CC2=O)cc1 (configuration not stated)	3
CC(=O)N(c1nnc(-c2ccc(C)cc2)s1)C1CCCC1	20.1
O=C(NCCC1=CCCCC1)c1ccc(F)cc1	-3.67
O=C(NCCC1=CCCCC1)c1ccc(Br)o1	-0.64

SMILES	inhibition [%]
COc1ccccc1-c1nnc(-c2ccc(C)cc2)o1	7.38
COc1ccccc1-c1cc(SC)c(C#N)c(=O)o1	-0.91
O=C(COC(=O)c1cccc(C(F)(F)F)c1)NCc1ccccc1	-2.81
FC(F)(F)c1ccc(NCCc2ccccc2)nc1	-0.21
CCOC(=O)Cc1csc(NC(=O)COc2ccc3c(c2)CCC3)n1	0.53
O=C(CNC(=O)c1ccc(Br)cc1)c1ccc(Br)cc1	23.6
Nc1nnc(SCCCC(=O)c2ccc(Br)cc2)s1	5.18
Cc1ccc(C(=O)N/N=C\c2ccc[nH]2)cn1	-5.12
Cc1cccc(C)c1NC(=O)c1sc(N)nc1-c1ccccc1	-4.98
COc1cccc(/C=N/N2C(=O)CSC2=S)c1O	-2.68
O=C(N/N=C\c1ccco1)c1cncc(Br)c1	16.6
Cc1ccc(C(=O)c2cncc(Br)c2)cc1	-7.1
Nn1c(SCCOc2ccc(Cl)cc2)nnc1-c1cccnc1	-2.3
CSCCC(=O)N1CCCC(N2CCN(c3cccc(C(F)(F)F)c3)CC2)C1 (configuration not stated)	4.08
COC(=O)c1ccc(CO/N=C/c2ccc(OC)cc2)o1	4.34
CCCNC(=O)c1ccc(COc2ccc(C)cc2)o1	1.85
Cc1cccc2c(CC(=O)O)noc12	1.24
O=C(NNc1ccc([N+](=O)[O-])cc1)c1ccccc1Cl	3.86
CC1(C)CC(=O)c2cc(C(=O)NNc3ccccc3)c(=O)n(-c3ccccc3)c2C1	14.9
Clc1ccc2c(N3CCCC3)ccnc2c1	-0.83
Cc1ccc(O)c(C(=O)c2cc(C#N)c(=O)n(-c3nccs3)c2)c1	4.6

SMILES	inhibition [%]
Cn1c(=O)c2c(=O)cc(NNC(=O)CC#N)[nH]c2n(C)c1=O	3.96
Cc1ccc(/C=C2\SC(=S)N(C3CCS(=O)(=O)C3)C2=O)o1 (configuration not stated)	-0.18
O=C(COC(=O)c1cccs1)NCCC1=CCCCC1	1.34
Cc1ccsc1C(=O)OCC(=O)NCCC1=CCCCC1	2.87
Cc1ccc(N=N/C(=C\O)C(=O)c2ccncc2)cc1	3.09
O=C(c1ccc(Cl)cc1)c1nnc(-c2ccncc2)o1	-4.56
O=C(Nc1nnc(-c2ccc(Cl)cc2)o1)c1cccc(N2C(=O)CCC2=O)c1	-1.86
FC(F)(F)c1ccc(-c2nnc(-c3cccnc3)o2)cc1	5.31
CC1(c2nnc(-c3ccccc3)o2)CC(c2ccc(Cl)cc2)=NO1 (configuration not stated)	-7
CCOc1ccc(CC(=O)N2N=C(C)CC2(O)C(F)(F)F)cc1 (configuration not stated)	-10.6
CC1=NN(C(=O)COc2ccccc2)C(O)(c2ccccc2)C1 (configuration not stated)	2.02
Nc1nonc1C(=O)NCCN=Cc1cc(Cc2ccccc2)cc(Br)c1O	-2.49
Cc1nn(C)cc1/C=N/NC(=O)c1sc2ccccc2c1Cl	2.4
Cc1cc(C(=O)N/N=C/C=C/c2ccccc2)c(C)o1	1.97
Cc1occc1C(=O)N/N=C/c1ccc[nH]1	4.32
O=C1/C(=C/c2ccco2)CCC1C1CCCC1 (configuration not stated)	-2.45
Cc1cccc2nc(-c3cccnc3)c(NCCC(C)C)n12	5.38
CC1=NN(C(=O)c2ccc(C)o2)C(O)(c2ccccc2)C1 (configuration not stated)	20.8
Cc1ccc2nc3c(c(N)c2c1)CCN3c1ccccc1	11.9

Reference: PubChem BioAssay AID492952 (Southern Research Specialized Biocontainment Screening …, 2010)
